Measured values: the supplement of paper PMC11732987, “Enantioselective OTUD7B fragment discovery through chemoproteomics screening and high-throughput optimisation” (Communications Chemistry, 2025)

Columns and labels:
Experiment in all cases: log2 ratio of Biotin-Ahx-Ub-VS probe labelling (fragment/DMSO); higher = less target engagement (more negative = stronger competition), active = hit call of the paper (q ≤ 0.05, log2 ratio ≤ -1)
Settings in all cases: compound concentration: 200 uM; treatment time: 3 h
[1] = biological target: T1, USP19 (UniProt O94966)
T1 sequence (whole entry): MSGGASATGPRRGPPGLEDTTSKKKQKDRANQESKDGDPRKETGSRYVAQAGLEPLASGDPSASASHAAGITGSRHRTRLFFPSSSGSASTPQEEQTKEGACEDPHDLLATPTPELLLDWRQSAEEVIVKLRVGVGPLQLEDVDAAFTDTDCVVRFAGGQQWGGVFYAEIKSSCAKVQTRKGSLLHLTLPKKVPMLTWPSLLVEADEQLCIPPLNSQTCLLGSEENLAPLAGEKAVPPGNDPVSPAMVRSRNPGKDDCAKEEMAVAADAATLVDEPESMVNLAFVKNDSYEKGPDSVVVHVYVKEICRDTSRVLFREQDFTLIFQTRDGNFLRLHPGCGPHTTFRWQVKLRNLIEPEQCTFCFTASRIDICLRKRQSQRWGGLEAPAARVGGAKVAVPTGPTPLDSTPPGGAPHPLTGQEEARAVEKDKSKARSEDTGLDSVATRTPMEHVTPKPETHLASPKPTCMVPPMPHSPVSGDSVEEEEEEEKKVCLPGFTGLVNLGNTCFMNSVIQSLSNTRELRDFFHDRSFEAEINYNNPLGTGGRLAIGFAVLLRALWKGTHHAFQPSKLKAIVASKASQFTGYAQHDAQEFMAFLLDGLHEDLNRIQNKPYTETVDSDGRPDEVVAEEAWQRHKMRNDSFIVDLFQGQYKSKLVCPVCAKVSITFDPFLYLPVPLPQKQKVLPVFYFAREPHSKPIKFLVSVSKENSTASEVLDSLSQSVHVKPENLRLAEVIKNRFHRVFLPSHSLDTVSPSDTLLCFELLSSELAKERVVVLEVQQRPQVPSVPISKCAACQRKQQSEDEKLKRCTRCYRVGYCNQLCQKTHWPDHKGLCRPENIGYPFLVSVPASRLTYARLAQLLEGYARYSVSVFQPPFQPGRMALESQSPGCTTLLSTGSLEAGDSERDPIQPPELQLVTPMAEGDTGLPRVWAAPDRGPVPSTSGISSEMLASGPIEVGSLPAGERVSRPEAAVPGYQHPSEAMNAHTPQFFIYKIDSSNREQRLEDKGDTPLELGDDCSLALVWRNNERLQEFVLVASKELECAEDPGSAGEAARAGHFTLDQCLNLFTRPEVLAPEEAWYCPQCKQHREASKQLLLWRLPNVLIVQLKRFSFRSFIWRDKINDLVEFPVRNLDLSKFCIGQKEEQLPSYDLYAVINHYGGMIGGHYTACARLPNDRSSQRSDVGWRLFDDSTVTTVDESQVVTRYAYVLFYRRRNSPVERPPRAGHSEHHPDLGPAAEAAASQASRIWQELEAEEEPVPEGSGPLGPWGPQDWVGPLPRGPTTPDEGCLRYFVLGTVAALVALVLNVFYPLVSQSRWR
Outline: (§1)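 Labelling with Biotin-Ahx-Ub-VS (0.5 µM final, 1 h) followed a 3 h triplicate treatment of HEK293T lysate (495 µg per sample, Tris/CHAPS/IGEPAL buffer with protease inhibitors) with fragment at 200 µM or vehicle. Labelled DUBs were NeutrAvidin-enriched, digested with LysC and trypsin, and run by diaPASEF LC-MS/MS. The values, average log2 fragment/vehicle ratios by unpaired t-test, come from global-median-normalised Spectronaut label-free quantities. Proteins with ≥2 unique peptides were used.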

[2] = biological target: T2, USP22 (UniProt Q9UPT9)
T2 sequence (whole entry): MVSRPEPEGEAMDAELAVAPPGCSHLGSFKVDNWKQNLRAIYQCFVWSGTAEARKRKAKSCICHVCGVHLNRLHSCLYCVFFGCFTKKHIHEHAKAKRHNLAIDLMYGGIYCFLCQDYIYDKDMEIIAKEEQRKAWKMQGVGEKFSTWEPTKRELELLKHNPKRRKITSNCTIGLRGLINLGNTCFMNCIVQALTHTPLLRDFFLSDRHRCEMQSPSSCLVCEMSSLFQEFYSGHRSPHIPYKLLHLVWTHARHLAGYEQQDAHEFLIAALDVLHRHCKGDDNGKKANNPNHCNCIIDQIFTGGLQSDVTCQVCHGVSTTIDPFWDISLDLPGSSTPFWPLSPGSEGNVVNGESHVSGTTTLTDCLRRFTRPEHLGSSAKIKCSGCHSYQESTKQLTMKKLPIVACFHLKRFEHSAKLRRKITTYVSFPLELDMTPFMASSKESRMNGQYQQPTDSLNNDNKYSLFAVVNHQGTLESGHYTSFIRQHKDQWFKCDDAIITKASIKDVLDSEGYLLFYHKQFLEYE
Outline: as §1

[3] = biological target: USP24 (UniProt Q9UPU5)
Outline: as §1

[4] = biological target: T3, USP25 (UniProt Q9UHP3)
T3 sequence (whole entry): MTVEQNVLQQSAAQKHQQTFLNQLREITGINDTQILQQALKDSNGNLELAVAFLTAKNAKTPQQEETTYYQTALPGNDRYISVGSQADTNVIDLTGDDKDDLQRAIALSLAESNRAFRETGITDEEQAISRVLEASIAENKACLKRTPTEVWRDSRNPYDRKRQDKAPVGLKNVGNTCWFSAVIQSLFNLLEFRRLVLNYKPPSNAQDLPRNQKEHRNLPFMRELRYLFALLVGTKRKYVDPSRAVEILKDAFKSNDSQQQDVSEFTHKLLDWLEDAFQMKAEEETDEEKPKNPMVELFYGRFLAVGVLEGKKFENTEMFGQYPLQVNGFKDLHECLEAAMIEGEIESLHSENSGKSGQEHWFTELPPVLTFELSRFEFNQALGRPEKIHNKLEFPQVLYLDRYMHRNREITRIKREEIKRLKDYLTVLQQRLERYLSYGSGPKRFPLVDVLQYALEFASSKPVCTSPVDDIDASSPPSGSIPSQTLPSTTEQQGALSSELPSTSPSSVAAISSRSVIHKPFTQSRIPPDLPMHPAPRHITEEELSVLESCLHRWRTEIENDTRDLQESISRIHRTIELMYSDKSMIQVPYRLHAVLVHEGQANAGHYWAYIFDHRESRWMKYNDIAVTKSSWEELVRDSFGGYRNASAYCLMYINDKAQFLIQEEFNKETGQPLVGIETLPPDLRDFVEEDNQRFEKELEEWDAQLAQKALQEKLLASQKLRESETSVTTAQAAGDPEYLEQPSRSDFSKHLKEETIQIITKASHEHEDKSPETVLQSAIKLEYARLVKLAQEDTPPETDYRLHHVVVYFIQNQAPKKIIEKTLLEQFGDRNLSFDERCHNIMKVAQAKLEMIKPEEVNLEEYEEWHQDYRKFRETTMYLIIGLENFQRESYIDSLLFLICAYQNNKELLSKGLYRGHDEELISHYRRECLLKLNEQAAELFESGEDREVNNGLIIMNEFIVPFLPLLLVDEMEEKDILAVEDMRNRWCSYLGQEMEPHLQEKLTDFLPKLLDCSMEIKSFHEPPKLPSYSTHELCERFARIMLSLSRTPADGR
Outline: as §1

[5] = biological target: T4, USP28 (UniProt Q96RU2)
T4 sequence (whole entry): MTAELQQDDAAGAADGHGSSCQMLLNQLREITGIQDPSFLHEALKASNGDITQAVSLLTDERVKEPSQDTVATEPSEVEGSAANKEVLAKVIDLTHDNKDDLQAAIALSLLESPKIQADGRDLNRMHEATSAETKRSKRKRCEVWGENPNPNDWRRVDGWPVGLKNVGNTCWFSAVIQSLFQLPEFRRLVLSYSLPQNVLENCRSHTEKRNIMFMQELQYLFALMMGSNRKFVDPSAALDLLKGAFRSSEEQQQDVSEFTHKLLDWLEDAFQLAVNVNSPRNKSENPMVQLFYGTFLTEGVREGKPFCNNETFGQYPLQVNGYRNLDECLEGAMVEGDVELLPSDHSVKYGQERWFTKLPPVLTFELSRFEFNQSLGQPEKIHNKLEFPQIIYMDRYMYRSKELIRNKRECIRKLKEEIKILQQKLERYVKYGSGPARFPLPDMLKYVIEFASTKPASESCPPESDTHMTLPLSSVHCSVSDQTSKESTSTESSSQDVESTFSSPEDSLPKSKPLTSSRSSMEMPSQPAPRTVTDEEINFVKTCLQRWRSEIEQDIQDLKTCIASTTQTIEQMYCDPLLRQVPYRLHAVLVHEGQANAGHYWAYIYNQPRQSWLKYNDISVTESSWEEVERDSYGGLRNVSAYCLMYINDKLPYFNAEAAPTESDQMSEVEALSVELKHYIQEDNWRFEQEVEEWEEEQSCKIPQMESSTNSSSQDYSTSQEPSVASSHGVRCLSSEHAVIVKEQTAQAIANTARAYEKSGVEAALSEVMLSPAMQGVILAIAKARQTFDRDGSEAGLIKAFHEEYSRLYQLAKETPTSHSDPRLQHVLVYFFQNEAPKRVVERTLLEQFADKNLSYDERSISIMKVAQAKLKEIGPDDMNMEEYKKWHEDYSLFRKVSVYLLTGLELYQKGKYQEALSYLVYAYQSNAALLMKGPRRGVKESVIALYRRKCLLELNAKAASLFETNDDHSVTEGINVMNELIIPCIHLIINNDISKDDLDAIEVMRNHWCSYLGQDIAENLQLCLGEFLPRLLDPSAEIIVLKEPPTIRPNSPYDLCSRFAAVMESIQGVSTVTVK
Outline: as §1

Measured: log2 ratio of Biotin-Ahx-Ub-VS probe labelling

Chain of USP24 (Q9UPU5 whole entry): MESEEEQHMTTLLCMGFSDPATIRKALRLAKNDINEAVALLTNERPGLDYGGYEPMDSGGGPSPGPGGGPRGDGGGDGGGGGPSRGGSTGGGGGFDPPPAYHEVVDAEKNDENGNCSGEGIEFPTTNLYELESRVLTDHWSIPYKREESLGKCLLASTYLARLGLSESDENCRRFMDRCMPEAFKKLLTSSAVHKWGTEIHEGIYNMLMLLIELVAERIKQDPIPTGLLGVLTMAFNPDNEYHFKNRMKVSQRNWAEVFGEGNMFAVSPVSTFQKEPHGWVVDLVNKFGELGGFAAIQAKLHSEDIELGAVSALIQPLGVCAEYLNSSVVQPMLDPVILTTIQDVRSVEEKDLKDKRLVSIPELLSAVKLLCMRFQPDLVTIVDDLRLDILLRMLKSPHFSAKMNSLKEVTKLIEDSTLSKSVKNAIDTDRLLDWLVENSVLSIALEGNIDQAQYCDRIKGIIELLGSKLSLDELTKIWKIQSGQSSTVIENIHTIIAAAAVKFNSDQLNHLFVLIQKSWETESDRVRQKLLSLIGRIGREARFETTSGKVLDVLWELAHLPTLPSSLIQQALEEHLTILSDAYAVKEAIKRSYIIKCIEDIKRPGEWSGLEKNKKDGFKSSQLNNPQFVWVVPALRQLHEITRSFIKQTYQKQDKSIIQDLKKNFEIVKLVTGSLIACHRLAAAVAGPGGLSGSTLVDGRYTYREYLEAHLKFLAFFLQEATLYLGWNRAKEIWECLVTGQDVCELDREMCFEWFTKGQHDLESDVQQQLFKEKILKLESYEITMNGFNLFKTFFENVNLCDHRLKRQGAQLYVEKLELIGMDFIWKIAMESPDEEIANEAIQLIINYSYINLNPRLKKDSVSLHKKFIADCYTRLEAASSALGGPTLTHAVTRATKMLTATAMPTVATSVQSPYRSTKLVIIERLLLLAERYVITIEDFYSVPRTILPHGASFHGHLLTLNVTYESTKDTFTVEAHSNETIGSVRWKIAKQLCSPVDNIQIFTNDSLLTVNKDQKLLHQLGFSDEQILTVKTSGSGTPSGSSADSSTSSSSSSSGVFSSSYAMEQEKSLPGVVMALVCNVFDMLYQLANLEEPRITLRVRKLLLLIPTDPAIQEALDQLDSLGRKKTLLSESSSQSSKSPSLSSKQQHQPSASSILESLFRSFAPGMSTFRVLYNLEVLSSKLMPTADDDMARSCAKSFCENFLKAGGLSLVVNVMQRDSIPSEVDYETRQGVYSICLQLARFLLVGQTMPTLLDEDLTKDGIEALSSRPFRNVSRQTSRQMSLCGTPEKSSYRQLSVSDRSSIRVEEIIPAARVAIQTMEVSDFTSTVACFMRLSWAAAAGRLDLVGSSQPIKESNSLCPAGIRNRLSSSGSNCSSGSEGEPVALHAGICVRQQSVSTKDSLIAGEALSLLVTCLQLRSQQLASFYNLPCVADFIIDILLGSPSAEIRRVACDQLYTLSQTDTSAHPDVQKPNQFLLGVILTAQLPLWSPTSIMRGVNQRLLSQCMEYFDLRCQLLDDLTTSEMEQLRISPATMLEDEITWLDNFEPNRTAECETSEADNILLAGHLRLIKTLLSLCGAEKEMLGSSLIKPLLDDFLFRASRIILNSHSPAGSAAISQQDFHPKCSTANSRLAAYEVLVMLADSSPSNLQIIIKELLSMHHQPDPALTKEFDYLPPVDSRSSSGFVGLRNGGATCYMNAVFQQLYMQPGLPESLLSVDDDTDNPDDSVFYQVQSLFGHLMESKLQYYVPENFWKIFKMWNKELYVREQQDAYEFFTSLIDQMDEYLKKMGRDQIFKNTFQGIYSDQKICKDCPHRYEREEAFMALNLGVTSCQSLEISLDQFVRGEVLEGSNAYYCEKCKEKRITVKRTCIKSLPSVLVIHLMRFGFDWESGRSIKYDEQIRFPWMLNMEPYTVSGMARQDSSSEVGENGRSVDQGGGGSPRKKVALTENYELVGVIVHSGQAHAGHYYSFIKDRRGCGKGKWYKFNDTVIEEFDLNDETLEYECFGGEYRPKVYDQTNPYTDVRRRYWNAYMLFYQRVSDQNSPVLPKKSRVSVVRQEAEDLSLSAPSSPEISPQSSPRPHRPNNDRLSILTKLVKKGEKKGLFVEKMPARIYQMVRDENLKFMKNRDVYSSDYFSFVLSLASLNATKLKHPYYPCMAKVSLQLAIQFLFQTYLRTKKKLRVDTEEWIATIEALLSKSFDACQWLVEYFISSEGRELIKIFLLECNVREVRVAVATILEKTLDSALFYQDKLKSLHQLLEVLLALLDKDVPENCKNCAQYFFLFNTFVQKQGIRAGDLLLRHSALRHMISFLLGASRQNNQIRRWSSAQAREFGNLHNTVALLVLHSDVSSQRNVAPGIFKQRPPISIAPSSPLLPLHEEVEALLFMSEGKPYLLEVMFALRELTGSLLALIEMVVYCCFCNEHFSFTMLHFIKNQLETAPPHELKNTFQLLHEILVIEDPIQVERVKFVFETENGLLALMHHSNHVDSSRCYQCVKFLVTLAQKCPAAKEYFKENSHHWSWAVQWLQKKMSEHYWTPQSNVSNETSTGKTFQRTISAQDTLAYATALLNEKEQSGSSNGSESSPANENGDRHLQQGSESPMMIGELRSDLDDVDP

O=C(CCl)N1CCOCC1C1CC1 (stereo not given)
inactive: [1] -0.0224 | [2] 0.0159 | [3] -0.173 | [4] -0.127 | [5] -0.304
